# Measurements published in publication PMC9911399, “Two distinct binding modes provide the RNA-binding protein RbFox with extraordinary sequence specificity”.
# Positions count from the first letter of the chain named. The full ranking holds about 16,000 sequences; the median of “ka relative to ugcaugu” is about 0.0091, and the highest 2% start at about 0.032. Only a selection was taken, and the highest values are over-represented in it overall.
# T1: RBFOX1 RRM (Homo sapiens, UniProt Q9NWB1 109-208)
# T1 sequence: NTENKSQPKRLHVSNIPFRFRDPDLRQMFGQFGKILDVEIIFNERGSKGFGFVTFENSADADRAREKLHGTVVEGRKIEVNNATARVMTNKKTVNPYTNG
# B1: CAGCUCA (DNA:RNA)
# RNA: GGGAGACCGGAAUUCAGAUUGUCCCAGCUCAUUAAAUCCCGUCGUAGCCACCA
# DNA 1: CAATCTGAATTCCGGTCTCCC
# DNA 2: TGGTGGCTACGACGGGATT
# B2: GUAUCUG (DNA:RNA)
# RNA: GGGAGACCGGAAUUCAGAUUGUCCGUAUCUGUUAAAUCCCGUCGUAGCCACCA
# DNA 1: CAATCTGAATTCCGGTCTCCC
# DNA 2: TGGTGGCTACGACGGGATT
# B3: AAUGCCC (DNA:RNA)
# RNA: B1 RNA with C25A, G27U, C28G, U29C, A31C
# DNA 1: CAATCTGAATTCCGGTCTCCC
# DNA 2: TGGTGGCTACGACGGGATT
# B4: UGAACGA (DNA:RNA)
# RNA: B2 RNA with G25U, U26G, U28A, U30G, G31A
# DNA 1: CAATCTGAATTCCGGTCTCCC
# DNA 2: TGGTGGCTACGACGGGATT
# B5: CUAGAGG (DNA:RNA)
# RNA: B2 RNA with G25C, U28G, C29A, U30G
# DNA 1: CAATCTGAATTCCGGTCTCCC
# DNA 2: TGGTGGCTACGACGGGATT
# B6: UAGCGUU (DNA:RNA)
# RNA: B1 RNA with C25U, U29G, C30U, A31U
# DNA 1: CAATCTGAATTCCGGTCTCCC
# DNA 2: TGGTGGCTACGACGGGATT
# B7: UGACAAC (DNA:RNA)
# RNA: B1 RNA with C25U, A26G, G27A, U29A, C30A, A31C
# DNA 1: CAATCTGAATTCCGGTCTCCC
# DNA 2: TGGTGGCTACGACGGGATT
# B8: AACUUUA (DNA:RNA)
# RNA: B1 RNA with C25A, G27C, C28U, C30U
# DNA 1: CAATCTGAATTCCGGTCTCCC
# DNA 2: TGGTGGCTACGACGGGATT
# B9: GCUGCUG (DNA:RNA)
# RNA: B2 RNA with U26C, A27U, U28G
# DNA 1: CAATCTGAATTCCGGTCTCCC
# DNA 2: TGGTGGCTACGACGGGATT
# B10: UGUCCGU (DNA:RNA)
# RNA: B1 RNA with C25U, A26G, G27U, U29C, C30G, A31U
# DNA 1: CAATCTGAATTCCGGTCTCCC
# DNA 2: TGGTGGCTACGACGGGATT
# B11: UGUGUGG (DNA:RNA)
# RNA: B1 RNA with C25U, A26G, G27U, C28G, C30G, A31G
# DNA 1: CAATCTGAATTCCGGTCTCCC
# DNA 2: TGGTGGCTACGACGGGATT
# B12: UGUUCGU (DNA:RNA)
# RNA: B2 RNA with G25U, U26G, A27U, U30G, G31U
# DNA 1: CAATCTGAATTCCGGTCTCCC
# DNA 2: TGGTGGCTACGACGGGATT
# B13: GCUGUUG (DNA:RNA)
# RNA: B2 RNA with U26C, A27U, U28G, C29U
# DNA 1: CAATCTGAATTCCGGTCTCCC
# DNA 2: TGGTGGCTACGACGGGATT
# B14: UGGUGUG (DNA:RNA)
# RNA: B2 RNA with G25U, U26G, A27G, C29G
# DNA 1: CAATCTGAATTCCGGTCTCCC
# DNA 2: TGGTGGCTACGACGGGATT
# B15: UGCUGAG (DNA:RNA)
# RNA: B2 RNA with G25U, U26G, A27C, C29G, U30A
# DNA 1: CAATCTGAATTCCGGTCTCCC
# DNA 2: TGGTGGCTACGACGGGATT
# B16: UGUGGUG (DNA:RNA)
# RNA: B2 RNA with G25U, U26G, A27U, U28G, C29G
# DNA 1: CAATCTGAATTCCGGTCTCCC
# DNA 2: TGGTGGCTACGACGGGATT
# B17: GUCCUGU (DNA:RNA)
# RNA: B1 RNA with C25G, A26U, G27C, C30G, A31U
# DNA 1: CAATCTGAATTCCGGTCTCCC
# DNA 2: TGGTGGCTACGACGGGATT
# B18: UGAGUUG (DNA:RNA)
# RNA: B2 RNA with G25U, U26G, U28G, C29U
# DNA 1: CAATCTGAATTCCGGTCTCCC
# DNA 2: TGGTGGCTACGACGGGATT
# B19: UGAGGAG (DNA:RNA)
# RNA: B2 RNA with G25U, U26G, U28G, C29G, U30A
# DNA 1: CAATCTGAATTCCGGTCTCCC
# DNA 2: TGGTGGCTACGACGGGATT
# B20: GCUGUCG (DNA:RNA)
# RNA: B1 RNA with C25G, A26C, G27U, C28G, A31G
# DNA 1: CAATCTGAATTCCGGTCTCCC
# DNA 2: TGGTGGCTACGACGGGATT
# B21: AUCUUGC (DNA:RNA)
# RNA: B2 RNA with G25A, A27C, C29U, U30G, G31C
# DNA 1: CAATCTGAATTCCGGTCTCCC
# DNA 2: TGGTGGCTACGACGGGATT
# B22: AUGACCA (DNA:RNA)
# RNA: B1 RNA with C25A, A26U, C28A, U29C
# DNA 1: CAATCTGAATTCCGGTCTCCC
# DNA 2: TGGTGGCTACGACGGGATT
# B23: CUAAUUG (DNA:RNA)
# RNA: B2 RNA with G25C, U28A, C29U
# DNA 1: CAATCTGAATTCCGGTCTCCC
# DNA 2: TGGTGGCTACGACGGGATT
# B24: GGCCUGU (DNA:RNA)
# RNA: B1 RNA with C25G, A26G, G27C, C30G, A31U
# DNA 1: CAATCTGAATTCCGGTCTCCC
# DNA 2: TGGTGGCTACGACGGGATT
# B25: GAUUAGC (DNA:RNA)
# RNA: B2 RNA with U26A, A27U, C29A, U30G, G31C
# DNA 1: CAATCTGAATTCCGGTCTCCC
# DNA 2: TGGTGGCTACGACGGGATT
# B26: UGCAACU (DNA:RNA)
# RNA: B1 RNA with C25U, A26G, G27C, C28A, U29A, A31U
# DNA 1: CAATCTGAATTCCGGTCTCCC
# DNA 2: TGGTGGCTACGACGGGATT
# B27: GGGCCGG (DNA:RNA)
# RNA: B2 RNA with U26G, A27G, U28C, U30G
# DNA 1: CAATCTGAATTCCGGTCTCCC
# DNA 2: TGGTGGCTACGACGGGATT
# B28: CUGUUGU (DNA:RNA)
# RNA: B1 RNA with A26U, C28U, C30G, A31U
# DNA 1: CAATCTGAATTCCGGTCTCCC
# DNA 2: TGGTGGCTACGACGGGATT
# B29: CUGUUUG (DNA:RNA)
# RNA: B2 RNA with G25C, A27G, C29U
# DNA 1: CAATCTGAATTCCGGTCTCCC
# DNA 2: TGGTGGCTACGACGGGATT
# B30: CUGUCGU (DNA:RNA)
# RNA: B2 RNA with G25C, A27G, U30G, G31U
# DNA 1: CAATCTGAATTCCGGTCTCCC
# DNA 2: TGGTGGCTACGACGGGATT
# B31: CGUUUGC (DNA:RNA)
# RNA: B1 RNA with A26G, G27U, C28U, C30G, A31C
# DNA 1: CAATCTGAATTCCGGTCTCCC
# DNA 2: TGGTGGCTACGACGGGATT
# B32: UGUUUUG (DNA:RNA)
# RNA: B2 RNA with G25U, U26G, A27U, C29U
# DNA 1: CAATCTGAATTCCGGTCTCCC
# DNA 2: TGGTGGCTACGACGGGATT
# B33: CGUGUGC (DNA:RNA)
# RNA: B1 RNA with A26G, G27U, C28G, C30G, A31C
# DNA 1: CAATCTGAATTCCGGTCTCCC
# DNA 2: TGGTGGCTACGACGGGATT
# B34: CGUCCUG (DNA:RNA)
# RNA: B2 RNA with G25C, U26G, A27U, U28C
# DNA 1: CAATCTGAATTCCGGTCTCCC
# DNA 2: TGGTGGCTACGACGGGATT
# B35: UGUUCUG (DNA:RNA)
# RNA: B2 RNA with G25U, U26G, A27U
# DNA 1: CAATCTGAATTCCGGTCTCCC
# DNA 2: TGGTGGCTACGACGGGATT
# B36: CGUUCUG (DNA:RNA)
# RNA: B2 RNA with G25C, U26G, A27U
# DNA 1: CAATCTGAATTCCGGTCTCCC
# DNA 2: TGGTGGCTACGACGGGATT
# B37: UGUUUGC (DNA:RNA)
# RNA: B1 RNA with C25U, A26G, G27U, C28U, C30G, A31C
# DNA 1: CAATCTGAATTCCGGTCTCCC
# DNA 2: TGGTGGCTACGACGGGATT
# B38: UGUGUGC (DNA:RNA)
# RNA: B1 RNA with C25U, A26G, G27U, C28G, C30G, A31C
# DNA 1: CAATCTGAATTCCGGTCTCCC
# DNA 2: TGGTGGCTACGACGGGATT
# B39: CCUGUGC (DNA:RNA)
# RNA: B1 RNA with A26C, G27U, C28G, C30G, A31C
# DNA 1: CAATCTGAATTCCGGTCTCCC
# DNA 2: TGGTGGCTACGACGGGATT
# Molecular target: T1, RBFOX1 RRM
# Test: EMSA; HiTS-Eq, 1 nM pool, 10 min; buffer printed only for the single-RNA assays: 10 mM Tris pH 7.5, 150 mM NaCl, 3.4 mM EDTA, 0.001% NP-40, 30 C
# Conditions: tags: His6 N-terminal (pET28a); label: 5' 32P
# Method in brief: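 Purified wild-type or mutant RbFox RRM at increasing concentrations was equilibrated with 1 nM of 5′-radiolabelled RNA carrying 7 randomized nucleotides for 10 min in 50 µL. Unbound RNA was separated by 8% native PAGE and sequenced. Relative association constants came from read-count changes of each RNA species compared with the control reaction, normalised to the cognate motif.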
row,Binder,binding signal
1,B1,0.00282 KA relative to UGCAUGU
2,B2,0.015 KA relative to UGCAUGU
3,B3,0.00474 KA relative to UGCAUGU
4,B4,0.0199 KA relative to UGCAUGU
5,B5,0.00494 KA relative to UGCAUGU
6,B6,0.0117 KA relative to UGCAUGU
7,B7,0.00863 KA relative to UGCAUGU
8,B8,0.000524 KA relative to UGCAUGU
9,B9,0.0323 KA relative to UGCAUGU
10,B10,0.0131 KA relative to UGCAUGU
11,B11,0.0178 KA relative to UGCAUGU
12,B12,0.0328 KA relative to UGCAUGU
13,B13,0.028 KA relative to UGCAUGU
14,B14,0.029 KA relative to UGCAUGU
15,B15,0.0319 KA relative to UGCAUGU
16,B16,0.0376 KA relative to UGCAUGU
17,B17,0.0155 KA relative to UGCAUGU
18,B18,0.0276 KA relative to UGCAUGU
19,B19,0.0109 KA relative to UGCAUGU
20,B20,0.0197 KA relative to UGCAUGU

row,Binder,binding signal
1,B21,0.0138 KA relative to UGCAUGU
2,B22,0.00337 KA relative to UGCAUGU
3,B23,0.013 KA relative to UGCAUGU
4,B24,0.0238 KA relative to UGCAUGU
5,B25,0.0124 KA relative to UGCAUGU
6,B26,0.0132 KA relative to UGCAUGU
7,B27,0.0124 KA relative to UGCAUGU
8,B28,0.0226 KA relative to UGCAUGU
9,B29,0.0332 KA relative to UGCAUGU
10,B30,0.0193 KA relative to UGCAUGU
11,B31,0.019 KA relative to UGCAUGU
12,B32,0.0286 KA relative to UGCAUGU
13,B33,0.0146 KA relative to UGCAUGU
14,B34,0.0127 KA relative to UGCAUGU
15,B35,0.0328 KA relative to UGCAUGU
16,B36,0.0207 KA relative to UGCAUGU
17,B37,0.0351 KA relative to UGCAUGU
18,B38,0.0333 KA relative to UGCAUGU
19,B39,0.0232 KA relative to UGCAUGU
